Hits are enriched below; roughly 4.7% of the tested compounds scored in any of these assays.
TRHR PAM: allosterically enhances the human TRH receptor; TRHR cells, fluo-8 calcium fluorescence, EC20 TRH enhancement; AID 493056; enhancement, % at 2 µM; P34981; actives 0.66% (n = 360,000); in the data active means enhancement above about 30%; further: 0% is about no effect
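Enhancer read-out: after compound pinning and an initial kinetic agonist-mode read, an EC20 of TRH (10 nM final) was injected and fluo-8 calcium signal (Ex 480/Em 530) followed at 1 s/cycle for 100 cycles in TRHR-expressing cells.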
D1 antagonist: antagonists of human D1 dopamine receptor; actives 3.2% (n = 360,000); HEK293 TREx D1 cells, calcium flux, dopamine EC80; stronger effect = lower value; activity change, negative = inhibition, % at 10 µM; AID 504652; in the data active means activity change below about -30%; further: on the % scale 0 is the no-effect control and ±100 the full control effect
Target sequence (P21728 whole entry, looked up): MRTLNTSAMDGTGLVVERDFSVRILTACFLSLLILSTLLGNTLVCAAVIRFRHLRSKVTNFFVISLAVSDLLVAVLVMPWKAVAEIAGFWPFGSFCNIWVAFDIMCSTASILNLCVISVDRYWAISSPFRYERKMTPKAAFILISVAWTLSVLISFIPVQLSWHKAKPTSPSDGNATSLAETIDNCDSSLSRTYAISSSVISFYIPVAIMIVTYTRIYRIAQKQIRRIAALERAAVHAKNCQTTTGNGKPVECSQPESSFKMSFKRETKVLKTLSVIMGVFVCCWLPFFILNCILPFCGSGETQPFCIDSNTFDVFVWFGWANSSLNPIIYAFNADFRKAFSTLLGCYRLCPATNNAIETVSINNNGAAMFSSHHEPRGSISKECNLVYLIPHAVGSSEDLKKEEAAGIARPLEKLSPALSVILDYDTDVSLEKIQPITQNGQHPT
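After overnight tetracycline induction at 30 C, force-coupled D1 HEK293 cells took up a no-wash calcium dye at room temperature. Compounds were added and monitored 180 s, and the response to EC80 dopamine was then recorded.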
D1 PAM: human D1 dopamine receptor positive modulation; P21728; AID 504651; HEK293 TREx D1 cells, calcium flux, dopamine EC20 potentiation; actives 0.036% (n = 360,000); potentiation, % at 10 µM; in the data active means potentiation above about 30%; further: 0% is about no effect
D1 agonist: human D1 receptor agonism; P21728; HEK293 T-REx D1 cells, calcium flux, agonist mode; activation, % at 2 µM; actives 1% (n = 360,000); AID 504660; further: 0% is about no effect
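Tetracycline-induced HEK293 TREx D1 cells, force-coupled to calcium signalling, were dye-loaded with a no-wash calcium kit. Compound was pin-added after a 10 s baseline. Fluorescence was read kinetically at 1 cycle/s for 180 s, with calcium rises flagged as agonism.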
TRHR ag: activates the human TRH receptor; TRHR cells, calcium flux fluo-8, FDSS agonist mode; activation, % at 2 µM; AID 493084; P34981; actives 0.18% (n = 360,000); further: 0% is about no effect
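In this calcium-flux screen, cells bearing human TRHR are dye-loaded with fluo-8, baselined for 10 cycles, then exposed to library compounds; positive kinetic calcium responses during the agonist phase mark hits, with TRH as control.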
* = called active by the depositor; . = no result given. Unless noted, no stated cut-off is given here; in the data, active means activation above about 30%; inactive means the rest.

SMILES | TRHR PAM | D1 antagonist | D1 PAM | D1 agonist | TRHR ag
CCOC(=O)c1ccc(N2C(=O)c3n[nH]c(-c4cccs4)c3C2c2ccc(C(C)(C)C)cc2)cc1 (stereo not given) | -2.1 | 34.9 | 5.7 | 17.8 | 5.0
COc1ccc(C(=O)c2oc3ccccc3c2NC(=O)c2cc(=O)c3ccc(C)cc3o2)cc1Cl | 12.8 | 6.6 | -0.1 | 2.6 | 0.9
CC(=O)c1ccc(NC(=O)c2ccc(C)c(Br)c2)cc1 | 7.6 | -2.6 | -8.2 | 13.0 | -2.0
CCc1ccc(OCC(=O)NNC(=O)c2cc(S(=O)(=O)N3CCOCC3)ccc2N2CCCC2)cc1 | -2.3 | -5.1 | -3.5 | 1.3 | -0.4
Cc1cc(Cl)ccc1NS(=O)(=O)c1cc2[nH]c(=O)c(=O)[nH]c2cc1C | 2.7 | -10.2 | 1.9 | -1.4 | 0.1
COc1cccc(CNC(=O)c2ccc(Cl)c(S(=O)(=O)N3CCOCC3)c2)c1 | -6.5 | -34.1* | -10.6 | 2.3 | -0.7
CC(C)NCC(O)Cn1c2c(c3ccccc31)CCc1c-2cnn1-c1ccccc1 (stereo not given) | 22.9 | 2.6 | -4.6 | 24.9 | 1.6
O=C(COC(=O)c1ccc(Br)cc1)Nc1cccnc1Cl | 2.3 | -6.0 | 3.1 | 1.1 | -0.4
COC(=O)c1cn(-c2ccccc2)nc1-c1ccccc1 | -4.9 | 13.7 | -5.8 | 1.1 | -0.2
CC(NC(=O)c1ccc(Cl)cc1)c1nnc(SCC(=O)NC2=NCCS2)n1C (stereo not given) | -1.2 | -1.6 | -6.1 | 4.2 | 0.4
CCN(CC)C1=NS(=O)(=O)c2cc([N+](=O)[O-])ccc21 | 34.3* | 15.0 | -2.0 | -0.7 | -0.1
CCCCNC(=O)CCCCC(=O)N/N=C/c1cccc(Cl)c1 | 30.6* | -28.6 | -3.3 | 1.3 | -2.8
O=C(NCCCN1CCN(c2ccccc2)CC1)C1CCCN(c2ncnc3c2nc2n3CCCCC2)C1 (stereo not given) | 1.7 | -30.4* | -18.7 | 0.7 | -0.4
CCn1c(SCc2ccc(F)cc2Cl)nnc1-c1nonc1NC(C)=O | -12.2 | -26.2 | -2.1 | 8.0 | -2.0
CCOC(=O)c1ccccc1NC(=O)COC(=O)C1CCN(S(=O)(=O)c2ccccc2C(=O)OC)CC1 | 0.5 | -0.6 | -1.0 | 10.1 | 0.7
CCOc1ccc(CCNC(=O)Cn2nc(C)n3c(cc4occc43)c2=O)cc1OCC | 10.9 | 4.6 | -1.1 | -0.8 | -0.8
Cc1cc(=O)[nH]c(SCC(=O)Nc2cccc(C(F)(F)F)c2)n1 | -1.8 | -32.3* | -0.5 | 2.0 | 0.1
COc1ccc(CC(=O)Nc2ccc(F)c(Cl)c2)cc1S(=O)(=O)N1CCOCC1 | 0.6 | -35.2* | -6.0 | 13.0 | 1.2
CCC(=O)N1CCc2cc(S(=O)(=O)NCCC(=O)NCc3ccc(OC)cc3)ccc21 | 5.7 | -43.6* | -0.7 | 1.1 | 0.4
COc1cc(CNCCO)cc(Br)c1OCc1ccccc1Cl | 2.4 | 9.0 | 4.5 | 69.0* | 0.7
COc1ccc(CCC(=O)NCc2ccc3c(c2)CCN3C(=O)c2cccc(C)c2)cc1 | -1.1 | -0.8 | 5.0 | -1.0 | -0.5
O=C(NCc1ccncc1)c1nc(-c2ccc(C(F)(F)F)cc2)no1 | -1.5 | -38.5* | -10.2 | 8.4 | -0.5
CC(=O)c1c(C)[nH]c(C(=O)Nc2cc(S(=O)(=O)N3CCCCC3)ccc2C)c1C | -9.1 | -31.4* | -10.4 | 3.8 | 0.2
CCN1CCN(c2ccc(S(=O)(=O)N3CCCCC3)cc2NC(=O)Cc2ccccc2)CC1 | -6.4 | 4.0 | 7.8 | 1.9 | 0.0
CCOC(=O)Nc1sc(C)nc1-c1ccccc1 | 2.9 | -49.2* | -8.8 | 1.1 | -0.1
SMILES | TRHR PAM | D1 antagonist | D1 PAM | D1 agonist | TRHR ag
CN(C)CCCN(C(=O)c1ccc([N+](=O)[O-])o1)c1nc2cc3c(cc2s1)OCO3 | 2.1 | -47.0* | -2.2 | 1.3 | 0.9
COCCn1c(SCC(=O)c2ccc(OC)cc2)nc2cc(C(=O)NC3CCCC3)ccc2c1=O | 1.4 | -25.3 | 4.0 | 2.9 | -0.1
CCOc1ccc(Br)cc1C1=CC(=O)C[C@H](c2ccc(OC)cc2)C1 | -0.6 | . | -5.8 | 3.3 | -0.3
COc1ccc(CCNc2nc(-c3ccc(OC)c(OC)c3)cc(C(F)(F)F)n2)cc1OC | -1.9 | -19.8 | -0.3 | 8.1 | -0.4
O=C(Cc1ccc(Cl)cc1)Nc1ccc(S(=O)(=O)N2CCOCC2)cc1 | 9.6 | 29.5 | 1.4 | 34.0* | 2.5
CN(C)c1ccc(-c2nc(-c3ccccn3)no2)cc1[N+](=O)[O-] | -7.3 | -38.6* | -2.5 | 9.5 | 0.1
CCCN1CCN(CCCNC(=O)c2ccc3c(c2)sc2nc(-c4ccc(C)cc4)cn23)CC1 | 0.9 | -30.4* | -2.4 | 1.6 | 0.2
Oc1ccc(C2CNCc3sccc32)cc1O (stereo not given) | 1.3 | -95.8* | -3.9 | 92.3* | 0.5

Screening data deposited in PubChem by National Center for Advancing Translational Sciences (NCATS).
